RN4220 kill: growth inhibition of S. aureus RN4220, primary screen, OD600. 16 h. inhibition, % (no concentration beside the values). hit rate 0.33% among 330,000; in the data active means inhibition above about 85%;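 further: plate controls were untreated cells for no effect and reference antibiotic for full effect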
SSB-PriA inh: inhibitors of Klebsiella pneumoniae PriA binding to SSB C-terminal tail, primary screen, biochemical, AlphaScreen. AlphaScreen SSBct-PriA binding, biotinylated peptide. inhibition, % at 33 µM. AID 1272365, 2023. hit rate 0.6% among 430,000. PriA–SSB C-terminal tail interaction (Klebsiella pneumoniae); in the data active means inhibition mostly above about 37%, no sharp cut-off; inactive means mostly below about 20%;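 further: plate controls were negative control peptide for no effect and reference peptide for full effect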
Sa ugtP lethal: growth inhibition of ugtP-null S. aureus, primary screen, RN4220 ugtP deletion, OD600 | AID 1259309, 2017 | hit rate 0.54% among 330,000 | 16 h | growth inhibition, % (no concentration beside the values); in the data active means growth inhibition above about 68%;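 further: plate controls were untreated wells for no effect and antibiotic for full effect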
PfHsp40 yeast: rescue of yeast from PfHsp40 toxicity, primary screen, S. cerevisiae, ATP luminescence; S. cerevisiae expressing PfHsp40, growth rescue; growth rescue, % at 12.5 µM; hit rate 0.68% among 340,000; AID 504582, 2011; in the data active means growth rescue above about 28%, passing the limit was not always enough;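 further: yeast W303a lacking pdr1 and pdr3 grown in galactose medium; growth measured after three days at 30 °C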
Mtb hypoxia inh: PubChem AID 1159583. M. tuberculosis hypoxia-regulated fluorescent reporter, fluorescence. fluorescence inhibition, % (no concentration beside the values). hit rate 0.1% among 300,000; in the data active means fluorescence inhibition mostly above about 23%, no sharp cut-off; inactive means mostly below about 17%
DUSP3 inh: VHR1 phosphatase inhibitors, primary screen, biochemical, absorbance, uHTS; Dual specificity protein phosphatase 3 (Homo sapiens), P51452; recombinant VHR phosphatase, pNPP absorbance; hit rate 0.52% among 290,000; inhibition, % at 13.3 µM; AID 1654, 2009; in the data active means inhibition above about 50%
Target sequence (P51452 whole entry, looked up): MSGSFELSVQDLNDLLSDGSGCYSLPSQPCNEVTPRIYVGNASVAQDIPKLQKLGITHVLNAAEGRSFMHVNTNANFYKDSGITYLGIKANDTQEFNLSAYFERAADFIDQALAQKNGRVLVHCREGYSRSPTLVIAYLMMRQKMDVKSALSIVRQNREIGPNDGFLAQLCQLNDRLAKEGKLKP
Numbers without * were called inactive. Shown are actives, neighbours in structure and some others; about 1.8% of the full set was active somewhere.

For COc1ccc2nc(N(CCN(C)C)C(=O)c3ccc4c(c3)OCCO4)sc2c1 the results were RN4220 kill 4, SSB-PriA inh -14, Sa ugtP lethal 13, PfHsp40 yeast 0, Mtb hypoxia inh 6 and DUSP3 inh 15.
For COc1ccc(SCCC(=O)Nc2nc3c(F)cc(F)cc3s2)cc1 the results were SSB-PriA inh -12.
Screening CC(C)CCn1c2ccccc2c2cc(CC(N)=O)ccc21 returned RN4220 kill -3, SSB-PriA inh 4, Sa ugtP lethal 83*, PfHsp40 yeast 2, Mtb hypoxia inh -1 and DUSP3 inh 14.
For Cc1cc(NC(=O)c2n[nH]c3ccccc23)ccc1Br the results were SSB-PriA inh 2.
Screening COc1ccc(Cc2cc(NCc3ccccc3)c3ncn(C(C)C)c3c2)cc1 returned RN4220 kill -2, SSB-PriA inh 66*, Sa ugtP lethal 9, PfHsp40 yeast 0 and Mtb hypoxia inh 8.
For COc1cccc(NC(=O)CSc2nc(CC(=O)Nc3ccc(S(N)(=O)=O)cc3)cs2)c1 the results were SSB-PriA inh 2.
`O=C(NC(Cc1ccccc1)c1ccc2c(c1)OCCCO2)c1ccccc1F` (configuration not stated) gave RN4220 kill 7, SSB-PriA inh -10, Sa ugtP lethal 7, PfHsp40 yeast -1, Mtb hypoxia inh -3 and DUSP3 inh 52*.
For CCOC(CNC(=O)c1ccc(N2CCc3ccccc32)c([N+](=O)[O-])c1)OCC the results were RN4220 kill 4, SSB-PriA inh 63*, Sa ugtP lethal -6, PfHsp40 yeast 2, Mtb hypoxia inh 8 and DUSP3 inh 1.
O=C(CCN1C(=O)c2ccccc2C1=O)NC(=S)Nc1cccc(Cl)c1 was read as RN4220 kill -2, SSB-PriA inh -9, Sa ugtP lethal 7, PfHsp40 yeast 66* and DUSP3 inh 20.
`COc1cc(O)c(C(CCN2CCCC2)c2ccc3c(c2)OCO3)c(OC)c1` (configuration not stated) gave RN4220 kill 2, SSB-PriA inh -24, Sa ugtP lethal 3, PfHsp40 yeast 0, Mtb hypoxia inh 8 and DUSP3 inh 4.
Screening COc1cc(NC(=O)NCC(c2ccc3c(c2)CCCN3C)N2CCCC2)cc(OC)c1 (configuration not stated) returned SSB-PriA inh 40*.
O=c1cc(CSc2nc(NCC3CCCO3)c3ccccc3n2)nc2ccc(Cl)cn12 (configuration not stated) was read as SSB-PriA inh 0.
COc1ccc(-c2cn3cc(Cl)ccc3n2)cc1OC was read as RN4220 kill 12, SSB-PriA inh -8, Sa ugtP lethal 10, PfHsp40 yeast 2, Mtb hypoxia inh 15 and DUSP3 inh 53*.
`Cc1nc2ccc(C(C(F)(F)F)(C(F)(F)F)C(F)(F)F)cc2[nH]1` gave RN4220 kill 2, SSB-PriA inh -17, Sa ugtP lethal -3, PfHsp40 yeast 241* and DUSP3 inh -4.
For Cc1nn(S(=O)(=O)c2ccccc2)c(C)c1Sc1ccc([N+](=O)[O-])cc1 the results were RN4220 kill 4, SSB-PriA inh 19, Sa ugtP lethal 1, PfHsp40 yeast 0, Mtb hypoxia inh 3 and DUSP3 inh 21.
COC1C(OC(=O)c2ccc(C)[nH]2)C(O)C(Oc2ccc3c(O)c(NC(=O)c4ccc(O)c(CC=C(C)C)c4)c(=O)oc3c2Cl)OC1(C)C (configuration not stated) was read as RN4220 kill 94*, SSB-PriA inh 18, Sa ugtP lethal 100*, PfHsp40 yeast 3 and DUSP3 inh 28.
For Cc1cccc(-n2c(/C=C/c3ccc([N+](=O)[O-])o3)nc3ccccc3c2=O)c1 the results were RN4220 kill 69, SSB-PriA inh 6, Sa ugtP lethal 99*, PfHsp40 yeast 0, Mtb hypoxia inh 5 and DUSP3 inh -5.
For CCOc1ccccc1C=C1SC(=S)NC1=O the results were RN4220 kill 95*, SSB-PriA inh 2, Sa ugtP lethal 97*, PfHsp40 yeast -1 and Mtb hypoxia inh 8.
O=C(NN=Cc1cccc2cccnc12)c1ccccc1O was read as RN4220 kill 10, Sa ugtP lethal 1 and Mtb hypoxia inh 12.
`S=C1NC2(CCCCC2)Cc2ccccc21` gave RN4220 kill -2, SSB-PriA inh 44*, Sa ugtP lethal 6, PfHsp40 yeast 0, Mtb hypoxia inh 4 and DUSP3 inh -11.
For Cc1ccccc1CNS(=O)(=O)c1csc(C(N)=O)c1 the results were RN4220 kill -1, SSB-PriA inh -3, Sa ugtP lethal 0, PfHsp40 yeast -1, Mtb hypoxia inh -3 and DUSP3 inh 56*.

Screening results: PubChem BioAssay, several laboratories
